Among all 300,000 compounds or so, about 3,300 (1.1%) were called active. Another 6% or so got no clear call; they are omitted. The sample holds actives, similar compounds and a random draw of the others, so the mix is not that of the screen.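 Rule for the calls: active = more than half of the replicate wells show a fall in the fluorescence ratio signal beyond about 16% (limit read from the data, passing the limit was not always enough); inconclusive = exactly half of the replicate wells pass the set limit; inactive = fewer than half of replicates pass the limit.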

The assay relates to Ran GTPase (GTP-bound) - importin-beta complex. Description: inhibitors of RanGTP-importin-beta interaction, primary screen, biochemical, FRET, CFP-Ran, YFP-importin-beta, homogeneous (AID 2216).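 Note: 0% = DMSO wells and 100% = Ran loaded with GDP instead of GTP.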 The following applies: cell-free CFP-Ran/YFP-importin-beta FRET ratio; active compounds read high; concentration not given here.
Take `CCOC(=O)CCCN1CC(O)=C(c2nc3ccccc3s2)C1=N`: the inhibition was -2.49% (inactive).

For `CC(=O)Nc1ccc(NC(=O)CS(=O)(=O)c2cn(CC(=O)N3CCCCC3)c3ccccc23)cc1`, the inhibition was -0.901% (inactive).

In the case of `CCOc1ccccc1N(CC(=O)Nc1ccccc1C(=O)OC)S(C)(=O)=O`, the inhibition is 2.19% (inactive).

Turning to `O=C(Nc1cc2c3c(c1)CC(=O)N3CCC2)c1ccccc1F`, the inhibition is 0.312% (inactive).

Turning to `CCOc1cc2ccccc2cc1C(=O)Nc1ccccn1`, the inhibition was 3.29% (inactive).

As to `CCCc1ccc(-c2c(C)sc(NC(=O)c3ccnn3C)c2C#N)cc1`, the inhibition was 69.5% (active).

Consider `Cc1cc(C)c(OCC(=O)N/N=C/c2ccco2)c(C)c1`, for which the inhibition is -4.28% (inactive).

For `Cc1cc(Nc2ccccc2)n(CCC#N)n1`, the inhibition was 64.2% (active).

Turning to `CCOC(=O)c1ccc2c(c1)nc(C)n2CC`, the inhibition is -1.9% (inactive).

On to `O=C(NC(Cc1ccccc1)C(=O)N1CCCC(C(F)(F)F)C1)c1ccccc1` (configuration not stated), for which the inhibition is -0.899% (inactive).

Regarding `O=C(Cc1ccc(Br)cc1)NCCc1ccccc1`, the inhibition was 5.4% (inactive).

For `O=C(Nc1ccc(OCC(=O)N2CCOCC2)cc1)c1cc(F)c(F)cc1Cl`, the inhibition was 3.93% (inactive).

For `COc1ccc(CCNC(=O)C(=O)NCC2CCCN2S(=O)(=O)c2cccs2)cc1OC` (configuration not stated), the inhibition was -2.95% (inactive).

Take `COCCNc1ncnc2c1nc1n2CCCC1`: the inhibition was -7.47% (inactive).

With `COc1ccc(/C=C(\C#N)c2c[nH]c3ccccc23)cc1`, the inhibition is 17.3% (active).

Consider `CCN(CC(=O)Nc1ccc(S(=O)(=O)N2CCCC2)cc1)CC(=O)Nc1cccc(OC)c1`, for which the inhibition was 4.35% (inactive).

As to `COc1ccc(C(C#N)(CC(=O)O)c2cnccn2)cc1OC` (configuration not stated), the inhibition was 5.73% (inactive).

Regarding `CCCOc1ccc(Cn2ccnc2)cc1[N+](=O)[O-]`, the inhibition is 22.9% (active).

On to `Cc1cccn2c(=O)c3cc(C(=O)NCC4CCCO4)c(=N)n(Cc4ccc(F)cc4)c3nc12` (configuration not stated), for which the inhibition was 188% (active).

Take `CCN(CC(=O)Nc1c(F)cccc1F)C(=O)CN1c2cccc3cccc(c23)S1(=O)=O`: the inhibition was -0.907% (inactive).

`CC(C)N(Cc1ccccc1)C(=O)COC(=O)c1ccccc1SCC(=O)N1CCCC1`: the inhibition is -1.94% (inactive).

For `O=C(CSC(=S)N1CCOCC1)c1ccccc1`, the inhibition was 0.663% (inactive).

As to `Cc1cc(/C=N/Nc2ccc([N+](=O)[O-])cn2)c(C)n1-c1cccc(C(=O)O)c1`, the inhibition is -1.11% (inactive).

As to `COc1cccc(C(=O)NNC(=O)c2cccc(F)c2)c1`, the inhibition was -3.67% (inactive).

Regarding `CCCCN(C(=O)CCNC(=O)NC12CC3CC(CC(C3)C1)C2)c1c(N)n(CCCC)c(=O)[nH]c1=O`, the inhibition is 0.758% (inactive).

Turning to `Cc1cc(C)c(C)c(S(=O)(=O)N2CCN(C(=O)c3ccc4c(=O)n5c(nc4c3)CCC5)CC2)c1C`, the inhibition was 0.31% (inactive).

Take `O=C(NCc1ccc(Cl)cc1)C(=O)NCC1CCCN1S(=O)(=O)c1cccs1` (configuration not stated): the inhibition is -0.323% (inactive).

Regarding `Cc1ccc2nnn(Cc3cccc(C(C)(C)C)c3O)c2c1`, the inhibition was 9.31% (inactive).

Turning to `O=C(Nc1ccccc1-c1nc2ccccc2[nH]c1=O)c1cccs1`, the inhibition is -0.663% (inactive).

On to `CCC(C)N(C(=O)COC(=O)c1nc(Cl)ccc1Cl)C1CCS(=O)(=O)C1` (configuration not stated), for which the inhibition is 7.73% (inactive).

Consider `O=C(N[C@@H](Cc1ccccc1)C(=O)OCc1ccccc1)c1nc[nH]c1C(=O)NC1CCNCC1`, for which the inhibition is 1.19% (inactive).

On to `O=C1CCc2cc(S(=O)(=O)Nc3ccc(C(F)(F)F)cc3)cc3c2N1CC3`, for which the inhibition is -3.26% (inactive).

With `CC1CC(C)(C)CC2(C1)NC(=O)N(CC(=O)Nc1nccs1)C2=O` (configuration not stated), the inhibition was -1.02% (inactive).

Regarding `Cc1occc1C(=O)N/N=C/c1ccc(-c2cccc([N+](=O)[O-])c2)o1`, the inhibition was -1.61% (inactive).

For `CCC(CC)c1nnc(NC(=O)C2=COCCO2)s1`, the inhibition is -0.607% (inactive).

As to `Cc1ccsc1C1C(C#N)=C(N)OC2=C1C(=O)CC(C)(C)C2` (configuration not stated), the inhibition was -0.947% (inactive).

Consider `CC(OC(=O)c1ccc(-n2cnnn2)cc1)C(=O)NCc1ccccc1` (configuration not stated), for which the inhibition is 3.57% (inactive).

On to `COc1ccc(Cl)cc1NC(=O)CN(C)C(=O)c1cc(-c2cccs2)nn1-c1ccccc1`, for which the inhibition is 0.469% (inactive).

As to `Cc1ccc(C(=O)N2CCN(C(=O)N3CCOCC3)CC2)cc1`, the inhibition was -2.03% (inactive).

For the compound `CCc1ccc(C(=O)COC(=O)c2ccco2)cc1`, the inhibition is -1.46% (inactive).

Take `CS(=O)(=O)c1ccc(C(=O)OCC(=O)NNC(=O)COc2ccc(Cl)cc2)cc1`: the inhibition is -2.55% (inactive).

With `CN1CCN(c2cc(=O)n(-c3ccc(Cl)cc3)c(=O)[nH]2)CC1`, the inhibition was 31.4% (active).

On to `COC(=O)NNC1=CC(=O)CC(C)(C)C1`, for which the inhibition was 2.34% (inactive).

For the compound `CCCCCCc1cc2cc(-c3nnc(-c4ccccc4)o3)c(=O)oc2cc1O`, the inhibition is 161% (active).

For `CSc1sc(C)cc1C1C(C#N)=C(N)N(c2cccnc2)C2=C1C(=O)CCC2` (configuration not stated), the inhibition was 18.2% (active).

Turning to `Cc1ccc(-n2c(=O)c(C#N)cc3c(=O)n4ccccc4nc32)cc1C`, the inhibition is 28% (active).

With `O=C1N[C@@H](Cc2ccccc2)C(=O)N2[C@@H]3N(S(=O)(=O)c4ccc(F)cc4)c4ccccc4[C@]3(Br)C[C@@H]12`, the inhibition was 5.5% (inactive).

For `CCn1c(=N)c(S(=O)(=O)c2ccc(F)cc2)cc2c(=O)n3ccccc3nc21`, the inhibition is 152% (active).

As for `CC(C)(C)c1ccc(C(=O)NCCn2c(N)c(C#N)c3nc4ccccc4nc32)cc1`, the inhibition was 82.8% (active).

For the compound `COc1ccc(-c2cc(C(=O)N(C)CC(=O)Nc3ccccc3Cl)c3ccccc3n2)cc1OC`, the inhibition was 0.526% (inactive).

Regarding `COc1ccc(OC)c2sc(NC(=O)C3COc4ccccc4O3)nc12` (configuration not stated), the inhibition was 18.3% (active).

Turning to `COC(=O)c1c(-c2ccsc2)oc2ccc(-c3cc(OC)c(OC)c(OC)c3)cc12`, the inhibition was -4.62% (inactive).

With `CC(=O)c1c(C)[nH]c(C(=O)COC(=O)CCOc2ccc(C)cc2)c1C`, the inhibition is 6.12% (inactive).

On to `N#CC1=C(N)C(C#N)(C#N)[C@H](c2ccsc2)[C@H]2COCC=C12`, for which the inhibition is -27% (inactive).

Take `COc1ccc2cc(C(=O)C3CCCN(C(=O)c4sc(C)nc4C)C3)ccc2c1` (configuration not stated): the inhibition is 0.445% (inactive).

Take `CC(=O)NC(CC(=O)Nc1cccc(S(=O)(=O)N2CCCC2)c1)c1ccccc1` (configuration not stated): the inhibition was 0.238% (inactive).

As to `Cc1ccccc1N/N=C/c1ccc(N2CCOCC2)cc1`, the inhibition is 1.62% (inactive).

Turning to `Cc1ccc2[nH]c3c(c2c1)CN(C(=O)CN1CCN(c2ccccc2)CC1)CC3`, the inhibition was -23.4% (inactive).

As to `Cc1sc2ncnc(N3CCC(C(=O)Nc4nc5ccc(Cl)cc5s4)CC3)c2c1C`, the inhibition is 2.82% (inactive).

On to `COc1ccc(CCC(=O)c2ccc(OC)cc2)cc1`, for which the inhibition is 0.925% (inactive).

For `N#Cc1c(C(F)(F)F)cc(-c2ccc(Cl)cc2)nc1SCC(=O)O`, the inhibition is -1.29% (inactive).

With `CC(=O)N1CCc2c(sc(NC(=O)CCS(=O)(=O)c3ccc(C)cc3)c2C(N)=O)C1`, the inhibition was 32.8% (active).

Turning to `CN(C)CCCn1c(N)c(C#N)c2nc(C#N)c(C#N)nc21`, the inhibition is 27.1% (active).

On to `CC1CN(c2cc(=O)n(Cc3ccc(F)cc3)c(=O)[nH]2)CC(C)O1` (configuration not stated), for which the inhibition was 8.41% (inactive).

In the case of `Cc1ccc2nc(NC(=O)CSc3nc(=O)n(CCCN(C)C)c4c3CCC4)sc2c1`, the inhibition was 1.53% (inactive).

Turning to `Cc1onc(-c2ccccc2Cl)c1C(=O)N(Cc1ccc(N(C)C)cc1)C(C)C`, the inhibition is -1.47% (inactive).

As to `CN(C(=O)c1cc2c(=O)n3ccccc3nc2s1)C1CCCCC1`, the inhibition is 2.4% (inactive).

On to `CC(C)(C)c1ccc(C(=O)NCc2ccco2)cc1`, for which the inhibition was -1.24% (inactive).

For `CS(=O)(=O)N(CC(O)Cn1c2ccccc2c2ccccc21)c1cccc2ccccc12` (configuration not stated), the inhibition is 2.16% (inactive).

On to `COc1cc2c(cc1OC)CN(CC(=O)Nc1ccc(F)cc1)CC2`, for which the inhibition is 16.9% (active).

Turning to `CCCCn1c(N)c(N(CCOC)C(=O)c2sc3ccccc3c2Cl)c(=O)[nH]c1=O`, the inhibition was 7.27% (inactive).

As for `CCCN(CCC)CCNC(=O)c1cc2c(C)nc3ccccc3c2o1`, the inhibition was 0.401% (inactive).

Regarding `COc1ccc(S(=O)(=O)NCCCc2ccccc2)cc1`, the inhibition is -4.52% (inactive).

Consider `COc1ccc(C(=O)NCC(c2ccco2)N2CCc3ccccc32)cc1OC` (configuration not stated), for which the inhibition was -0.364% (inactive).

On to `Cc1ccc(Cn2c(=N)c(S(=O)(=O)c3ccc(C)cc3)cc3c(=O)n4ccccc4nc32)cc1`, for which the inhibition is 1.91% (inactive).

As to `COc1cc(/C=N\Nc2ccc([N+](=O)[O-])cn2)ccc1OCC(=O)O`, the inhibition is 69.7% (active).

On to `N#CC1=C(N)N(c2ccccc2)C2=C(C(=O)CCC2)C1c1ccccc1` (configuration not stated), for which the inhibition is -1.9% (inactive).

Consider `CCN1C(=O)[C@H]2[C@@H](c3ccc(-c4ccc(F)cc4)cc3)N[C@@](Cc3ccccc3)(C(=O)OC)[C@H]2C1=O`, for which the inhibition was -2.12% (inactive).

Turning to `O=C(NC1CC1)C1=C[C@H](c2coc3ccccc3c2=O)C[C@H](OCCCCO)O1`, the inhibition is 8.31% (inactive).

For `CCCCN(C1CCS(=O)(=O)C1)S(=O)(=O)c1ccc(C(C)C)cc1` (configuration not stated), the inhibition was 0.359% (inactive).

Consider `CC(=O)Nc1ccc(-c2nc3ccccc3o2)cc1`, for which the inhibition is -2.08% (inactive).

Regarding `O=C(Nc1ccccc1-c1ccccc1)c1cccs1`, the inhibition is 22.1% (active).

Take `Cc1sc2nc(CSCC(=O)NC3CCCCC3)[nH]c(=O)c2c1C`: the inhibition is 1.87% (inactive).

Regarding `CCCCCCCNC(=O)C1(CC2CC(c3cccc(Br)c3)=NO2)CCN(C(=O)c2cc(OCC)c(OCC)c(OCC)c2)CC1` (configuration not stated), the inhibition is -1.08% (inactive).

Consider `Cc1ccc(S(=O)(=O)CC(=O)Nc2sc(C)c(C)c2C(N)=O)cc1`, for which the inhibition is 1.11% (inactive).

As for `COc1ccc2c(c1)CCNC2Cc1ccc(OC)c(O)c1` (configuration not stated), the inhibition is 96.2% (active).

Regarding `Cc1cccn2c(=O)c(/C=C(\C#N)C(N)=O)c(N3CCCCCC3)nc12`, the inhibition was -1.31% (inactive).

As for `O=C(Nc1ccc(C(=O)N2CCOCC2)cc1)Nc1cccc(C(F)(F)F)c1`, the inhibition was -2.36% (inactive).

On to `COC(C/C=C/C(=O)[C@@H](C)OCc1ccccc1)OC`, for which the inhibition is -3.23% (inactive).

For `O=C(N/N=C/c1cc(Br)c(O)c([N+](=O)[O-])c1)C(O)(c1ccccc1)c1ccccc1`, the inhibition is -0.0435% (inactive).

For the compound `CC(=O)c1c(-c2ccccc2)c2ccccc2[nH]c1=O`, the inhibition was -2.98% (inactive).

For the compound `CC(=O)c1cc(C#N)c(N2CCCCC2)nc1C`, the inhibition was 2.36% (inactive).

As to `O=C1OC(/C=C/c2ccccc2)=NC/1=C/c1ccco1`, the inhibition was 0.891% (inactive).

With `O=C(NC1CCCCC1)c1ccc(-c2ccc(Cl)cc2)o1`, the inhibition was 8.43% (inactive).

`COc1ccc(C(=O)C[n+]2ccc(N)c(C)c2C)cc1`: the inhibition was 26.2% (active).

For the compound `Cc1cccn2c(=O)c3cc(C#N)c(=NC(=O)c4cccnc4)n(CC4CCCO4)c3nc12` (configuration not stated), the inhibition is 154% (active).

With `Cc1cc(Cl)c2oc(C(=O)N(C)C(C)c3ccccn3)c(C)c2c1` (configuration not stated), the inhibition is 1.52% (inactive).

The values above are taken from PubChem BioAssay AID2216 (Broad Institute, 2009).
